Pf growth 96h – P. falciparum growth inhibition at 96 hours | P. falciparum luciferase reporter growth, 96 h | Potency, µM (highest dose often 28.7 µM), for inactives: at the top dose activity change, negative = inhibition, actives largely listed as inhibitors | hit rate 6.9% among 320,000; also: potency is read from the fitted curve at half-maximal effect; % is scaled to controls: 0 for no effect and ±100 for the full control effect
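Erythrocytes infected with luciferase-expressing P. falciparum were dispensed at 2% hematocrit and 0.05% parasitemia (final), then incubated with compounds 96 hours at 37 C in 5% CO2. Luminescence after detection reagent addition reported growth.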
Cycloheximide cs – counter-screen for Shiga toxin inhibitors: cycloheximide protein synthesis inhibition; cell reporter, cycloheximide protein synthesis inhibition counterscreen; max response, %; hit rate 12% among 300,000; in the data active = max response mostly above about 13%, no sharp cut-off; inactive = mostly below about 14%; also: read at 38.3 µM for the half of the compounds with a filed dose; 0% is about no effect
NS1 inh – blocks influenza NS1 protein function. hit rate 0.4% among 270,000. AID 2326. Potency, µM (doses to about 46.1 µM), without a hit: at the highest dose activity, positive = more growth; calls by dose curve; also: potency is read from the fitted curve at half-maximal effect; actives are rising curves; nearly all actives have a fitted effect of over 50% in size
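Compounds were scored for reversing the slow growth caused by influenza A NS1 in S. cerevisiae, measured by optical density at 600 nm. Assay medium contained 2% galactose at pH 6.0; NS1-free yeast of the same strain were the positive control.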
Shiga toxin inh – blocks Shiga toxin action in Vero cells | Vero cells, Shiga toxin protein synthesis inhibition reporter | inhibition, % at 38.7 µM | hit rate 9.2% among 290,000; in the data active = inhibition mostly above about 28%, no sharp cut-off; inactive = mostly below about 43%; also: 0% is about no effect
Pf growth 48h – P. falciparum growth inhibition at 48 hours (one generation). P. falciparum luciferase growth in erythrocytes, 48 h. Potency, µM (series often up to 28.7 µM), for inactives: at the highest dose activity change, negative = inhibition, actives largely listed as inhibitors. hit rate 5.9% among 310,000; also: potency is read from the fitted curve at half-maximal effect; % is scaled to controls: 0 for no effect and ±100 for the full control effect
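Firefly luciferase activity from engineered P. falciparum reports growth; inhibitors lower the luminescent signal. Cultures contained 2% hematocrit erythrocytes at 0.1% final parasitemia.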
Numbers without * were called inactive; u = inconclusive; x = not tested or not shown; [ ] = dose if it differs, or a comment. This is a sample that favours compounds with a hit; in the whole collection about 21% have one here. Unless noted, calls follow the shape of the dose curve; as a rule, active = well fitted inhibition curve with a large enough effect; inconclusive = small, poorly fitted or top-dose-only effect, or another doubt; inactive = no such curve, though single readings can be large or run the other way.

SMILES	Pf growth 96h	Cycloheximide cs	NS1 inh	Shiga toxin inh	Pf growth 48h
Cc1ccc(NC(=S)N/N=C2/CCCCc3ccccc32)cc1	11.7µM*	16.7*	-52.5%	23.2	u
CC(=O)NC(Cc1cc(C)ccc1C)C(=O)N1CCN(C(=O)Nc2ccc(C(C)=O)cc2)CC1 (stereo unspecified)	x	16.6*	u	13.5	-10.8%
Cc1ccc(C)c(NC(=S)N/N=C2\CCc3ccccc32)c1	5.22µM*	14.0	-0.9%	13.9	51.4%
CCN1CCc2nc(NC(=O)Cc3ccc4c(c3)OCCO4)sc2C1	-12.6%	7.7	-0.3%	17.4	u
Cc1[nH]nc(SCC(=O)N2CCCC2)c1[N+](=O)[O-]	-28.8%	-0.3	x	20.7	20.3%
CC(=O)N1c2ccc(F)c(F)c2C[C@H]1C	49.3%	x	x	x	8.5%
S=C(Nc1ccccc1)N1CCn2cccc2C1c1cccnc1 (stereo unspecified)	-6.4%	-4.4	1.4%	0.8	3.1%
CN1C2CCC1CC(OC(=O)C(O)c1ccccc1)C2 (stereo unspecified)	x	x	-1.4%	x	x
COc1cc(/C=C2\C(=N)N3N=CSC3=NC2=O)cc(Br)c1OC(=O)c1ccco1	u	-3.4	x	6.0	u
Cc1ccc2c(=O)cc(C(=O)Nc3ccc(S(=O)(=O)Nc4onc(C)c4C)cc3)oc2c1	24.4%	-4.7	-24.6%	-5.6	26.9%
O=C(CN1C(=O)NC2(CCCCCCC2)C1=O)NC1CCCc2ccccc21 (stereo unspecified)	u	-3.9	4.8%	-7.0	3.4%
O=C(c1cccc2ccccc12)N1CCN(c2ccc([N+](=O)[O-])c(NCc3ccco3)c2)CC1	85.5%	1.6	5.0%	-15.2	u
COc1cccc(CNC(=O)CCNC(=O)c2ccccc2OC)c1	2.2%	0.9	0.4%	-3.5	-2.1%
CC(C)N(C(=O)CSc1nc(Cc2ccccc2)nc2ccccc12)C(C)C	-1.6%	-2.7	9.2%	x	10.4µM*
O=S(=O)(Nc1ccc(-c2ccc3nncn3n2)cc1)c1cccs1	-3.1%	x	x	x	27.0%
Cc1ccc(S(=O)(=O)Nc2cccc(-n3cnnn3)c2)cc1C	-14.7%	-1.1	7.5%	-12.9	10.7%
CCOC(=O)C1CCN(S(=O)(=O)c2cn(C)c(C)n2)CC1	-1.1%	0.9	2.3%	-3.8	u
COc1cccc(N2CCN(Cc3cccnc3)CC2)c1	x	1.3	3.8%	40.9	-19.1%
CCSc1nnc(NC(=O)Cc2ccc(OC)c(S(=O)(=O)N3CCOCC3)c2)s1	15.4%	9.3	15.5%	1.5	u
O=C(CC(c1ccccc1)c1ccccc1)N1CCN(c2ccccn2)CC1	u	0.9	0.1%	0.8	14.3%
Clc1ccc(CN2C3=NCCCN3c3ccccc32)c(Cl)c1	1.04µM*	-2.6	-2.5%	-5.1	u
COc1cc(-c2nc(-c3ccc(C)nc3OC)no2)cc(OC)c1OC	-23.7%	-1.8	-2.6%	-14.1	8.1%
CCn1c(C)c(C(=O)c2ccccc2)c(C#N)c1C(=O)O	18.1%	20.6*	-6.3%	25.4	21.2%
CCOc1ccc2c(c1)-c1c(ssc1=S)C(C)(C)N2	u	2.4	5.5%	24.9	x
Cc1ccc(N(CC(=O)Nc2ccccc2-c2ccccc2)S(=O)(=O)c2ccccc2)cc1	6.57µM*	1.0	u	-4.0	u
SMILES	Pf growth 96h	Cycloheximide cs	NS1 inh	Shiga toxin inh	Pf growth 48h
Cc1ccc(-c2nnc(-c3ccc4c(c3)OCO4)o2)cc1	0.0%	45.6*	-7.0%	101.1*	110.5%
Cc1ccc(NC2=C/C(=N\S(=O)(=O)c3cccs3)c3ccccc3C2=O)c(C)c1	0.0329µM*	12.9*	2.8%	6.8	0.0928µM*
CCCCC(=O)Nc1ccc2oc(-c3cccnc3)nc2c1	75.5%	30.7*	-16.8%	60.4*	43.5%
O=C(Nc1ccccc1)Nc1n[nH]c2nnc(-c3ccccc3)c(-c3ccccc3)c12	u	0.9	-37.2%	1.9	u
O=C1c2ccccc2C2=Nc3ccccc3SC(c3cccc(F)c3)C12 (stereo unspecified)	u	-2.1	10.4%	-6.0	0.586µM*
Cc1ccc2nc(CCc3ccc(N)cc3)[nH]c2c1	-2.8%	49.9*	u	x	u
CC(C)(C)c1cc(C(=O)N/N=C/c2ccco2)n[nH]1	-13.1%	33.3*	5.0%	43.4	89.0%
Cc1cc(C(=O)OCC(=O)Nc2cc(S(=O)(=O)N(C)C)ccc2Cl)c2ccccc2n1	15.0%	22.3	x	85.6*	12.1%
CSc1ccc(C(=O)C2CCCN(C(=O)c3nn(C)c(=O)c4ccccc34)C2)cc1 (stereo unspecified)	15.3%	1.4	2.1%	1.2	15.8%
Fc1ccc(NC(=S)NCc2ccccc2)cc1	14.7µM*	-1.2	26.2%	11.3	13.5%
O=C(CN1C(=O)NC2(CCCC2)C1=O)N1CCN(c2ccccc2Cl)CC1	49.5%	x	x	x	34.2%
Cc1cccc(CN2CC34C=CC(CC3S2(=O)=O)O4)c1 (stereo unspecified)	x	26.5	x	37.9	x
O=C(O)/C=C/c1ccc2ccccc2n1	-26.7%	0.9	-33.2%	4.8	-3.5%
O=C(Cc1ccccc1)NCc1cccnc1	3.7%	5.2	x	7.6	38.6%
Clc1ccc(CC[C@H](Cn2ccnc2)Sc2c(Cl)cccc2Cl)cc1	2.03µM*	x	x	x	5.73µM*
CCOC(=O)c1nnn(-c2nonc2-n2cccc2)c1C	u	9.2	-2.4%	-13.4	u
COc1cccc2c1CCCC2CCCN1CCN(C2CCCCC2)CC1 (stereo unspecified)	x	2.0	x	-4.5	x
COc1ccc(CC(=O)N[C@@H](C)C(=O)N2CCC3(CC2)NCCc2[nH]cnc23)cc1	15.2%	14.0	-4.6%	-2.3	13.0%
Cc1sc2nc(CSc3ccccc3)nc(N3CCC(C(N)=O)CC3)c2c1C	11.7µM*	-5.7	14.9%	-7.3	u
CCN(CC)C(=O)CCCOc1ccc(Cl)cc1Cl	-28.1%	33.4	-80.9%	90.7*	47.2%
Cc1ccc(-c2cccc(CN3CCN(C4CCN(C(C)C)CC4)C(CCO)C3)c2)o1 (stereo unspecified)	34.7%	-2.9	-1.6%	-3.6	10.4µM*
CN1/C(=C\C(=O)C[n+]2ccc(C(=O)c3ccccc3)cc2)C(C)(C)c2ccccc21	7.38µM*	-0.3	x	12.2	2.08µM*
Cc1ccc(C(=O)NCC(=O)N/N=C/c2cccs2)cc1[N+](=O)[O-]	u	-2.0	x	-1.2	u
COc1cc(OC)nc(-n2ncc(Br)c(Br)c2=O)n1	13.1µM*	-8.5	-36.0%	-24.1	u
CCCC(=O)NC(=S)Nc1ccccc1N1CCOCC1	10.4µM*	0.3	12.1%	9.3	-23.9%
CCN(CC(=O)NCC(=O)Nc1ccc(Br)cc1C)Cc1ccccc1	-23.6%	x	x	x	-15.0%
O=C(Nc1ccc(Cl)c(Cl)c1)OCc1cnc(Cl)s1	-6.0%	20.1*	14.0%	15.2	31.1%
